# Measured values from PubChem BioAssay (NCATS).
# “And” between values parts separate entries of the source, which are not always exact repeats. Identical values can stand only once. Results filed as inconclusive are left out. Where a call stands in place of a potency, no number is given. The source made the active and inactive calls. Unless noted, the call rests on the fitted dose curve; in most records, active means well fitted curve in the direction sought with a large enough effect; inconclusive means small, poorly fitted or top-dose-only effect, or another doubt; inactive means no such curve, though single readings can be large; an effect the other way counts as inactive or inconclusive.
# How the values were obtained:
# [1] = target: Cytochrome P450 2C9 (Homo sapiens) (UniProt P11712); assay: Cytochrome P450 family 2 subfamily C member 9 (CYP2C9) small molecule antagonists: luciferase biochemical (cell-free) qHTS assay (AID 1645842; active means well fitted curve in the direction sought with a large enough effect in the repeat runs; an effect the other way counts as inactive or inconclusive; further: nearly all actives have a fitted effect of over 55% in size; further: potency means the concentration at half of the fitted maximal effect)
# Cytochrome P450 2C9 (Homo sapiens), sequence (P11712 whole entry, looked up): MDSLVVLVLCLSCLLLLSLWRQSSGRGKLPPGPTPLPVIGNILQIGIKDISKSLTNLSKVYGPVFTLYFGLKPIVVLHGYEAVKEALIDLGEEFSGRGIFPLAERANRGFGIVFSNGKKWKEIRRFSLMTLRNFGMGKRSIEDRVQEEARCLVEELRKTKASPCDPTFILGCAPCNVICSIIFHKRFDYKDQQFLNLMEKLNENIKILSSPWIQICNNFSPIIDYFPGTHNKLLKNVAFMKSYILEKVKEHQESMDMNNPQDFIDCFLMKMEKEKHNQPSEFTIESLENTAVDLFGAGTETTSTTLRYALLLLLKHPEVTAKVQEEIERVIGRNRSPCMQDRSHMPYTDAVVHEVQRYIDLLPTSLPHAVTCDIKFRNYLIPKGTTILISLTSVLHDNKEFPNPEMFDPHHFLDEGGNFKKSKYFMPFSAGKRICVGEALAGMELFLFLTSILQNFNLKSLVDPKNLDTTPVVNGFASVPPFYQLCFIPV
# Procedure, shortened: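 P450-Glo CYP2C9 system: proluciferin substrate with enzyme in mix containing 0.4% BSA, 10 min at room temperature, then NADPH regeneration solution added and incubated 1 h at 37C. Detection reagent stopped reaction; luminescence read after 20 min as RLU.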
# [2] = Primary qHTS for inhibitors of nuclear receptor binding SET domain protein 2 (NSD2) in an isogenic RCH-ACV NSD2 p.E1099K mutant (9B) (AID 1645876); further: nearly all actives have a fitted effect of over 70% in size; further: potency means the concentration at half of the fitted maximal effect
# [3] = Primary qHTS for inhibitors of nuclear receptor binding SET domain protein 2 (NSD2) in an RCH-ACV wild type WT cells (2C) (AID 1645877); further: nearly all actives have a fitted effect of over 70% in size; further: potency means the concentration at half of the fitted maximal effect
# [4] = target: Catechol O-methyltransferase (Homo sapiens) (UniProt P21964); assay: Confirmatory Screen for Target Class Profiling of Small Molecule Inhibitors of Methyltransferases (AID 1745852; calls by dose curve; further: potency means the concentration at half of the fitted maximal effect); conditions: MTase-Glo luminescence, SAH detection, recombinant enzyme; measured here: COMT max response; stronger effect = lower value
# Catechol O-methyltransferase (Homo sapiens), sequence (P21964 whole entry, looked up): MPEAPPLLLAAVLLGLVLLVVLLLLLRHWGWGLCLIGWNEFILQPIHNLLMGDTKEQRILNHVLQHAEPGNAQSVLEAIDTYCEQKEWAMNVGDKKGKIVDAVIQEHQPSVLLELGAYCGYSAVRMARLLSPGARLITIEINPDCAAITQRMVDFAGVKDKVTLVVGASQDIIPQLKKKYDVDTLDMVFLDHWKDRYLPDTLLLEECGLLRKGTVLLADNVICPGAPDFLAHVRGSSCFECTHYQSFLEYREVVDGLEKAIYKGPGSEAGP
# [5] = target: Guanidinoacetate N-methyltransferase (Homo sapiens) (UniProt Q14353); assay: as above; conditions: activity change, negative = inhibition: at 57.3 µM (top of the series) unless noted
# [6] = target: Nicotinamide N-methyltransferase (Homo sapiens) (UniProt P40261); assay: as above; conditions: MTase-Glo luminescence, SAH detection, recombinant enzyme; measured here: NNMT max response; stronger effect = lower value
# Nicotinamide N-methyltransferase (Homo sapiens), sequence (P40261 whole entry, looked up): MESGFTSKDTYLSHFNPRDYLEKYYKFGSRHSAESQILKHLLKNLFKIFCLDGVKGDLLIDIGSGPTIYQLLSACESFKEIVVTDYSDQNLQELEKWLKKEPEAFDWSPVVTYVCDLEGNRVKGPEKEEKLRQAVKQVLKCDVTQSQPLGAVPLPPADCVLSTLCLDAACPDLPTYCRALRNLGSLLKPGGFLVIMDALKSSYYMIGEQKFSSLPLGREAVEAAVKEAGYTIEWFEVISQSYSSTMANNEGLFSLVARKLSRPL
# [7] = target: Phenylethanolamine N-methyltransferase (Homo sapiens) (UniProt P11086); assay: as above; conditions: MTase-Glo luminescence, SAH detection, recombinant enzyme; measured here: PNMT max response; stronger effect = lower value
# Phenylethanolamine N-methyltransferase (Homo sapiens), sequence (P11086 whole entry, looked up): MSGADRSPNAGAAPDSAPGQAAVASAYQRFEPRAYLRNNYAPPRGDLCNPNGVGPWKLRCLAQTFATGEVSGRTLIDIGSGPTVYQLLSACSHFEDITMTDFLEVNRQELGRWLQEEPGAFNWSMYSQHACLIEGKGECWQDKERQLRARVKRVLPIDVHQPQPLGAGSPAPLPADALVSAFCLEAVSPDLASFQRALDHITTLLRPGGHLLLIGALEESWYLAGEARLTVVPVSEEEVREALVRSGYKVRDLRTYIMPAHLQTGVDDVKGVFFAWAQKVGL
# [8] = NCATS anti-infectives library activity on HEK293 viability as a counter-qHTS vs the C. elegans viability qHTS (AID 1745854)
# Procedure, shortened: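 Cytotoxicity counter-screen to a worm viability qHTS: CellTiter-Glo luminescence read 10 min after reagent addition. Compounds (final up to 41.7 uM, a 1:5 dilution series) incubated 24 hr at 37C with 1,500 HEK293 cells per well; digitonin control.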
structure (smiles),measurement,setting,value
CC1(C)CCC(C)(C)c2cc([C@@H](O)C(=O)Nc3ccc(C(=O)O)cc3F)ccc21,Potency,[1],13.5 µM (active)
same,Potency,[2],inactive
same,Potency,[3],inactive
O=S(=O)(NC1CCNCC1)c1cc(S(=O)(=O)c2ccccc2)ccc1C(F)(F)F,Potency,[1],inactive
same,Potency,[2],inactive
same,Potency,[3],inactive
CCn1cc(C2=NOC(C(=O)Nc3c(C)n(C)n(-c4ccccc4)c3=O)C2)c(C)n1 (stereo not drawn),Potency,[1],1.9 µM (active)
same,Potency,[2],inactive
same,Potency,[3],inactive
COc1cc(NC(=O)c2ccccn2)ccc1Cl,Potency,[1],23.9 µM (active)
same,Potency,[2],inactive
same,Potency,[3],inactive
CCNC(=O)[C@H]1O[C@H](n2cnc3c(NCC(c4ccccc4)c4ccccc4)nc(C(=O)NCCNC(=O)NC4CCN(c5ccccn5)CC4)nc32)[C@H](O)[C@@H]1O,Potency,[1],3.79 µM (active)
same,Potency,[2],inactive
same,Potency,[3],inactive
Cc1ccc(C(=O)Nc2ccc(Oc3cc4cnn(C)c4cc3-c3cn[nH]c3)c(F)c2)c(=O)n1-c1ccc(F)cc1,Potency,[1],2.68 µM (active)
same,Potency,[2],2.9 µM (active) and 5.9 µM (active)
same,Potency,[3],2.9 µM (active) and 3.72 µM (active)
CNC(=O)O[C@H]1COc2ccc(N3CCN(C4COC4)CC3)cc2[C@@H]1NC(=O)c1ccc(F)cc1,Potency,[1],inactive
same,Potency,[2],inactive
same,Potency,[3],inactive
COCCCNCC1COc2ccccc2O1 (stereo not drawn),Potency,[1],inactive
same,Potency,[2],inactive
same,Potency,[3],inactive
CN1CCC(c2c[nH]c3ccc(NC(=O)c4ccc(F)cc4)cc23)CC1,Potency,[1],inactive
same,Potency,[2],inactive
same,Potency,[3],inactive
same,activity,[4],-8.83%
same,"activity change, negative = inhibition",[5],-10.4%
same,activity,[6],-3.82%
same,activity,[7],-4.53%
CC(C)C(=O)c1cn(CC(=O)COc2ccc(Oc3ccccc3)cc2)c2ccc(C(=O)O)cc12,Potency,[1],inactive
same,Potency,[2],inactive
same,Potency,[3],inactive
C(#Cc1cccc(CN2CCOCC2)c1)CCN1CCCCC1,Potency,[1],inactive
same,Potency,[2],inactive
same,Potency,[3],inactive
Cc1nc2c(-c3cnc(N)nc3)nc(N3CCOCC3)nc2n1C(C)C,Potency,[1],12 µM (active)
same,Potency,[2],72.8 nM (active) and 132 nM (active)
same,Potency,[3],72.8 nM (active) and 132 nM (active)
NS(=O)(=O)OC[C@@H]1C[C@@H](n2ccc3c(N[C@H]4CCc5ccccc54)ncnc32)C[C@@H]1O,Potency,[1],21.3 µM (active)
same,Potency,[2],325 nM (active) and 409 nM (active) and 525 nM (active)
same,Potency,[3],365 nM (active) and 515 nM (active) and 525 nM (active)
same,activity,[4],-6.43% and -2.13%
same,"activity change, negative = inhibition",[5],-2.34% and 2.95%
same,activity,[6],-12% and -2.45%
same,activity,[7],-79.3% and -73.9%
same,outcome,[8],inactive
O=c1c2cccnc2n(-c2cccc([N+](=O)[O-])c2)c(=O)n1Cc1ccncc1,Potency,[1],0.268 µM (active)
same,Potency,[2],inactive
same,Potency,[3],inactive
CC[C@H]1OC(=O)C[C@@H](O)[C@H](C)[C@@H](O[C@@H]2O[C@H](C)[C@@H](O)[C@H](N(C)C)[C@H]2O)[C@@H](CCN2C[C@H](C)C[C@H](C)C2)C[C@@H](C)C(=O)/C=C/C(C)=C/[C@@H]1CO[C@@H]1O[C@H](C)[C@@H](O)[C@@H](OC)[C@H]1OC,Potency,[1],inactive
same,Potency,[2],inactive
same,Potency,[3],inactive
CCOC(=O)[C@H](CCc1ccccc1)CC1(C(=O)N[C@H]2CCc3ccccc3N(CC(=O)O)C2=O)CCCC1,Potency,[1],inactive
same,Potency,[2],inactive
same,Potency,[3],inactive
CC(=O)NCCCCn1c2c(c3ccccc31)C(=O)NCC2,Potency,[1],inactive
same,Potency,[2],inactive
same,Potency,[3],inactive
same,activity,[4],-9.83%
same,"activity change, negative = inhibition",[5],-8.34%
same,activity,[6],-4.05%
same,activity,[7],-4.46%
COc1ccc([C@@H]2N[C@H](C(=O)O)Cc3c2[nH]c2ccccc32)cc1CN1CCN(c2ccccc2F)CC1,Potency,[1],inactive
same,Potency,[2],inactive
same,Potency,[3],inactive
CCCCN(CCCC)C(=O)CN1C[C@H](c2ccc3c(c2)OCO3)[C@@H](C(=O)O)[C@@H]1c1ccc(OC)cc1,Potency,[1],21.3 µM (active)
same,Potency,[2],inactive
same,Potency,[3],inactive
CC(C)N(C[C@H]1O[C@@H](n2cnc3c(N)ncnc32)[C@H](O)[C@@H]1O)C1CC(CCc2nc3ccc(C(C)(C)C)cc3[nH]2)C1 (stereo partly drawn),Potency,[1],inactive
same,Potency,[2],inactive
same,Potency,[3],inactive
same,activity,[4],-14.6% and -12.5%
same,Potency,[5],30.4 µM (active)
same,"activity change, negative = inhibition",[5],-3.18%
same,activity,[6],-85.8% and -82.8%
same,activity,[7],-90.9% and -89.3%
COc1cccc(-c2ccc([C@@H](Oc3cc(-c4ccc(C[C@H](N)C(=O)O)cc4)nc(N)n3)C(F)(F)F)cc2)c1,Potency,[1],6.74 µM (active)
same,Potency,[2],inactive
same,Potency,[3],inactive
O=C(COc1ccc(Cl)cc1)NC1CCC(NC(=O)COc2ccc(Cl)cc2)CC1 (stereo not drawn),Potency,[1],inactive
same,Potency,[2],inactive
same,Potency,[3],inactive
CN1Cc2c(N)cccc2C(c2ccccc2)C1 (stereo not drawn),Potency,[1],inactive
same,Potency,[2],inactive
same,Potency,[3],inactive
COc1ccc(C)c2sc(NC(=O)c3ccncc3)nc12,Potency,[1],0.849 µM (active)
same,Potency,[2],inactive
same,Potency,[3],inactive
CC(=O)c1cnc2ccc(-c3cc(Cl)c(O)c(Cl)c3)nc2c1NC1CCC(CN(C)C)CC1 (stereo not drawn),Potency,[1],inactive
same,Potency,[2],30.3 nM (active) and 3.7 nM (active)
same,Potency,[3],38.2 nM (active) and 3.7 nM (active)
